Source: PubChem BioAssay (Sanford-Burnham Center for Chemical Genomics)
VHR inh color = VHR1 (DUSP3) phosphatase inhibition; P51452; recombinant VHR phosphatase, colorimetric substrate read-out; inhibition, % at 20 µM; 0.7% of 50,000 active; in the data active = inhibition above about 60%
Target sequence (P51452 whole entry, looked up): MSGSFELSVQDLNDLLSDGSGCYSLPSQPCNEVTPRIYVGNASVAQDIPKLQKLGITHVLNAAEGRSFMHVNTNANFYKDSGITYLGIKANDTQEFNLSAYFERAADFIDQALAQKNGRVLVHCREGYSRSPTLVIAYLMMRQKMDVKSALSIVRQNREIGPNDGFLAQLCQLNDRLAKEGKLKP
Hits are given with their value; – = inactive. The entries come from a sample that favours hits as a whole.

SMILES | VHR inh color
CC1=NN(c2ccccc2)C(=O)/C1=C\c1ccc(N2CCOCC2)c([N+](=O)[O-])c1 | –
CCOC(=O)c1sc(NC(=O)c2ccccc2C)nc1C | –
C=CCN1C(=O)/C(=C\c2ccc(-c3ccc([N+](=O)[O-])cc3)o2)C(=O)NC1=S | 62.0
O=C(Nc1nccs1)C1(c2ccccc2)CC1(Cl)Cl (stereo not drawn) | –
O=C1NC(=S)N/C1=C/c1ccc(-c2cccc(Cl)c2Cl)o1 | –
COc1ccc(OC)c(C(c2c(C)[nH]n(-c3ccccc3)c2=O)c2c(C)[nH]n(-c3ccccc3)c2=O)c1 | –
O=C(Nc1ccccc1)c1ccccc1OCC(O)CN(Cc1ccccc1)Cc1ccccc1 (stereo not drawn) | –
Cc1ccc(C)c(N2C(=O)C3C(C2=O)C2C=CC3C23CC3)c1 (stereo not drawn) | –
COC(=O)c1ccccc1NC(=O)c1ccccc1C | –
CCOC(=O)c1c(N)c(C#N)c(C)n1-c1ccc(Br)cc1 | –
C=CCN1C(=O)/C(=C\c2cn(Cc3ccc([N+](=O)[O-])cc3)c3ccccc23)C(=O)NC1=S | 82.9
CC1=C(C(=O)OC(C)C)C(c2ccc(Br)cc2)C2=C(CC(c3ccc(Cl)cc3)CC2=O)N1 (stereo not drawn) | –
CCOC(=O)c1sc(N/N=C/c2cccc(O)c2)nc1C | 96.7
C=CCN1C(=O)/C(=C\c2ccc(-c3cccc([N+](=O)[O-])c3)o2)C(=O)NC1=S | –
COc1ccc(CCN=C(Nc2ccccc2)SC2CC(=O)N(c3ccc(F)cc3)C2=O)cc1 (stereo not drawn) | –
CCOC(=O)c1sc(N/N=C/c2ccccc2O)nc1C | –
O=C1N=C(N2CCOCC2)S/C1=C\c1cccc(O)c1 | –
COc1ccc(C(=O)N2CCN(S(C)(=O)=O)CC2)cc1OC | –
COc1ccc(CCN(C(=O)CCC(=O)O)C2CC(=O)N(c3ccc(Cl)cc3)C2=O)cc1 (stereo not drawn) | –
O=C(Nc1nc(-c2ccc(F)cc2)cs1)c1ccc(S(=O)(=O)N2CCCCCC2)cc1 | –
Cc1cc(C)cc(OCCCCN2CCCCC2)c1 | –
O=c1cc(=O)n(-c2ccccc2)c2ccccc12 | –
Clc1ccc(/C=N/Nc2nccs2)c(Cl)c1 | –
CCOC(=O)c1c(-c2ccccc2)nn(-c2ccccc2)c1C | –
CCN(CC)C(=O)c1sc(NC(=O)COc2ccc3ccccc3c2)c(C(=O)OC(C)C)c1C | –
SMILES | VHR inh color
C=CCN1C(=O)/C(=C/c2ccccc2Cl)C(=O)NC1=S | –
CC(=O)c1ccc(N2C(=O)C=CC2=O)cc1 | 84.0
Cc1ccc(C)c(N2C(=O)C3C(C2=O)C2(C)C(=O)C3(C)C(c3ccccc3)=C2c2ccccc2)c1 (stereo not drawn) | –
Cc1ccc(-c2ccccc2)n1-c1ccc(O)c(C(=O)O)c1 | 99
COc1ccc(/C=C2\SC(=O)N(CCC(=O)Nc3ccccc3C)C2=O)cc1OC | –
O=C1NC(=O)N(c2ccc(Cl)cc2)C(=O)/C1=C/c1ccc(F)cc1 | –
C/C=C/COC(=O)C1=C(C)NC(=O)NC1c1cccc(Br)c1 (stereo not drawn) | –
C=CCN1C(=O)/C(=C\c2ccc(-c3ccc(Br)cc3)o2)C(=O)NC1=S | –
COc1cc(/C=C2/C(=N)N3N=C(C(C)C)SC3=NC2=O)cc(Cl)c1OCCOc1ccccc1 | –
Cc1ccc(-c2ccccc2)n1-c1ccc(C(=O)O)cc1 | –
Cc1cc2c(nc3s/c(=C/c4ccccc4)c(=O)n32)c(Br)c1C | 99.2
CCn1cc(/C=C2\C(=O)NC(=O)N(c3ccccc3)C2=O)c2ccccc21 | –
O=C(Nc1ccc(Cl)cc1)C1CC2c3ccccc3C1c1ccccc12 (stereo not drawn) | –
O=C(/C=C/c1ccc(Cl)cc1)NCCc1nc2ccccc2[nH]1 | –
O=C1NC(=O)N(c2cccc(Br)c2)C(=O)/C1=C/c1ccc(-c2ccc(C(=O)O)cc2)o1 | 99.7
COc1ccc(CN2CCN(C(=O)c3cccc(F)c3)CC2)cc1Br | –
CCCC1=NN2C(=N)/C(=C/c3ccc(OCc4ccccc4Cl)cc3)C(=O)N=C2S1 | –
CC1=C(C(=O)OC(C)C)C(c2cc(Br)ccc2F)CC(=O)N1 (stereo not drawn) | 102
O=C(Nc1nc(-c2ccc(Cl)cc2Cl)cs1)c1cccc(Cl)c1 | –
CCOC(=O)c1c(N)sc2c1CCN(Cc1ccccc1)C2 | 95.7
COc1cc(/C=c2/sc3nc4c(Br)c(C)c(C)cc4n3c2=O)ccc1OCC(=O)O | –
CSc1ccc(/C=N/S(=O)(=O)CCc2ccccc2)cc1 | –
CCn1cc(C=C2C(=O)NC(=S)NC2=O)c2ccccc21 | 76.5
Cc1ccccc1NC(=O)CC1CCCCC1 | –
CCN(CC)S(=O)(=O)c1cccc(C(=O)Nc2ccc(C(C)=O)cc2)c1 | –
SMILES | VHR inh color
Cc1ccc(OCC(=O)NNC(=O)c2cccc(F)c2)c(C)c1 | –
N#Cc1c(NC(=O)c2c(C(=O)O)cccc2[N+](=O)[O-])sc2c1CCCC2 | –
O=C1NC(=O)N(c2ccc(Cl)cc2)C(=O)/C1=C\c1ccc(N2CCCC2)cc1 | 70
O=C(COc1ccc2ccccc2c1)N1CCN(S(=O)(=O)c2ccc(Cl)cc2)CC1 | –
Cc1cc(=O)oc2cc(OCC(=O)Nc3sc4c(c3C(N)=O)CCC4)ccc12 | 77.9
O=C(CCc1ccccc1)N/N=C/c1ccc(F)cc1 | –
Cc1cc2c(cc1C)NC(CC(=O)Nc1ccc(Cl)cc1)C(=O)N2 (stereo not drawn) | –
COc1cc(Br)c(C2NCCc3cc(OC)c(OC)cc32)cc1OC (stereo not drawn) | –
Cc1ccc(NC(=O)CC2CCCCC2)cc1 | –
CCOC(=O)c1c(NC(=O)c2ccc(C)c([N+](=O)[O-])c2)sc(C(=O)Nc2ccccc2OC)c1C | 116
C=CCN1C(=O)/C(=C\c2ccc(C)o2)C(=O)NC1=S | –
Cc1cc(Cl)cc(Cl)c1OCCCCN1CCCCC1 | –
